# Test results taken from the supplement of paper PMC11219838.
# Unmarked numbers belong to inactive results.
# Test system: Meloidogyne hapla J2
# Assay: proportion of mobile M. hapla J2 relative to DMSO control (fraction of DMSO control); higher = more viable, less nematicidal, active = 0.7 or less
# Conditions: 60 µM; 5 days; temperature: 20 °C
# Experimental: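 DODA library (846 commercial 1,3,4- and 1,2,4-oxadiazole compounds plus commercial nematicide controls) screened at a single dose of 60 µM (0.6% DMSO) in 96-well plates, two biological replicates. Read-outs: C. elegans N2 L1 survival/reproduction score at day 6, 20 °C (0: 0-10 worms, 1: 11-20, 2: 21-50, 3: >50, 4: overgrown/starved). C. elegans daf-2 dauer, D. dipsaci and M. hapla J2 mobility at day 5, 20 °C, and P. penetrans mobility at day 5, 20 °C, each relative to DMSO controls. M. hapla egg hatching at day 12, 25 °C, relative to the mean of 8 DMSO wells on the same plate.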
row,Structure (SMILES),proportion of mobile M. hapla J2
1,N#Cc1ccc(OCc2nc(-c3ccc(Br)o3)no2)cc1,1.06
2,Cc1cc(OCc2nc(-c3cccnc3)no2)cc(C)c1Br,1.05
3,Cc1ccc(NC(=O)CSc2nnc(-c3ccc(C(C)(C)C)cc3)o2)c(C)c1,0.766
4,Brc1cccc(-c2nnc(SCc3ccccc3)o2)c1,0.968
5,COc1cccc(-c2noc(COc3ccc(C)c(C)c3)n2)c1,1.06
6,COc1cccc(-c2nnc(SCC(=O)Nc3cccc(C(F)(F)F)c3)o2)c1,1.01
7,COc1ccc(Cl)cc1NC(=O)CSc1nnc(-c2ccncc2)o1,0.98
8,COc1ccc(CCC(=O)Nc2ccc(-c3noc(-c4ccccc4C)n3)cc2)cc1,0.791
9,c1ccc(-c2nnc(SCc3nc4ccccc4[nH]3)o2)cc1,1.04
10,NC(=O)COc1ccccc1-c1nc(-c2ccccc2Cl)no1,0.851
11,N#Cc1cccc(CSc2nnc(-c3ccncc3)o2)c1,0.745
12,Cc1cccc(NC(=O)CSc2nnc(-c3ccncc3)o2)c1C,1.02
13,CCOc1cc(-c2nc(-c3cccnc3)no2)cc(OCC)c1OCC,1.05
14,Cc1ccc(-c2nc(-c3ccncc3)no2)c(Cl)c1,0.979
15,COc1ccc(-c2nnc(SCC(=O)Nc3ccc(Cl)cc3Cl)o2)cc1,0.976
16,CCn1c(SCc2nc(-c3ccccc3)no2)nc2ccccc21,1.02
17,CCOc1nc(-c2ccccc2)ccc1-c1noc(-c2cccc(OC)c2)n1,0.759
18,COc1nc2ccc(C)cc2cc1-c1noc(-c2cccnc2)n1,0.972
19,O=C(CSc1nnc(-c2ccccc2Cl)o1)Nc1nccs1,0.992
20,O=C(CSc1nnc(-c2ccco2)o1)Nc1ccc(Br)cn1,0.756

row,Structure (SMILES),proportion of mobile M. hapla J2
1,O=C(CSc1nnc(-c2ccc(Cl)cc2)o1)NC1CCCCC1,0.918
2,CC(=O)Nc1ccc(C(=O)CSc2nnc(-c3cccc(Br)c3)o2)cc1,1.01
3,Fc1ccc(-c2nc(-c3ccc(Cl)cc3)no2)cc1,0.919
4,CC(C)(C)c1ccc(-c2nc(-c3ccncc3)no2)cc1,1.03
5,COc1ccc(CCC(=O)Nc2ccc(-c3noc(COc4ccccc4C)n3)cc2)cc1,0.898
6,Clc1ccc(OCc2nc(-c3ccccc3)no2)cc1,1.04
7,COc1ccc(-c2nnc(SCc3c(Cl)cccc3Cl)o2)cc1,1
8,O=C(CSc1nnc(-c2ccccc2)o1)Nc1cccc(C(F)(F)F)c1,1
9,Cc1cccc(-c2nnc(SCC(=O)NCCc3ccccc3)o2)c1,0.872
10,Ic1ccc(OCc2nc(-c3ccncc3)no2)cc1,1.01
11,Cc1ccc(OCc2nc(-c3ccncc3)no2)cc1C,1.03
12,Cc1ccc(C(=O)CSc2nnc(-c3ccccc3)o2)cc1,0.968
13,O=C(NC1CCCCC1)c1ccccc1-c1nc(-c2ccc(F)cc2)no1,0.863
14,Clc1ccc(-c2nc(-c3ccccc3Br)no2)cc1,0.984
15,CNC(=O)c1ccccc1-c1nc(-c2ccc(Cl)cc2)no1,0.985
16,COc1ccccc1CC(=O)Nc1ccc(-c2noc(-c3ccc(Cl)cc3)n2)cc1,0.938
17,CCCSc1nnc(-c2ccc(Cl)cc2Cl)o1,0.991
18,Cc1ccc(-c2noc(-c3cc(C)cc(C)c3)n2)cc1,0.719
19,CCCc1ccc(-c2nc(-c3cccnc3)no2)cc1,1.08
20,Cc1ccc(-c2noc(-c3ccccc3C)n2)cc1,1.04
